3T3 cytotox – cytotoxic compounds in NIH 3T3 cells. NIH 3T3 viability, CellTiter-Glo ATP luminescence, 48-72 h. Potency, µM (highest dose often 96.7 µM), without a hit: at the highest dose activity change, negative = cytotoxicity, hits mostly inhibitors. 94,000 tested, 4.3% active. AID 1345082; also: nearly all actives have a fitted effect of over 55% in size
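Luminescent ATP readout (CellTiter-Glo, 10 min RT) after 48 or 72 hr compound exposure of NIH 3T3 cells seeded at 400 cells/well in 1536-well format; quantitative HTS.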
FLuc inh – blocks purified firefly luciferase enzyme activity | P08659 | purified P. pyralis luciferase, luminescence, biochemical | Potency, µM (titrated, usually from 115 µM), actives largely listed as inhibitors | 76,000 tested, 2.5% active | AID 1347043; also: nearly all actives have a fitted effect of over 65% in size
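Cell-free enzyme assay, 10nM P. pyralis luciferase, luciferin and ATP each at 10uM. Inhibition profiled over a 6-point titration, read as luminescence.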
HEK cytotox – HEK 293 cell cytotoxicity; HEK 293 viability, ATP luminescence (CellTiter-Glo), 48-72 h; Potency, µM (highest dose often 115 µM), inactives show at the top dose activity change, negative = cytotoxicity, actives largely listed as inhibitors; 94,000 tested, 6.6% active; AID 1345083; also: nearly all actives have a fitted effect of over 60% in size
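ATP-coupled CellTiter-Glo luminescence served as viability read-out, recorded 10 min after reagent addition at room temperature. HEK 293 cells, 250 cells/well, had been incubated with pintool-transferred compound for 48 or 72 hr at 37 degree Celsius.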
hNpr1 antagonist – antagonists of human natriuretic peptide receptor Npr1 | Potency, µM (top dose mostly 46.3 µM), inactives show top-dose activity change, negative = inhibition, most hits filed as inhibitors | HEK293 hNpr1 GloSensor cGMP, ANP-stimulated luminescence | 76,000 tested, 1.6% active; calls by dose curve; also: nearly all actives have a fitted effect of over 60% in size
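HEK293 cells stably expressing human Npr1 and cGMP GloSensor pGS-40F, loaded 2 h with 2% GloSensor reagent, given compound 30 min at room temperature. Luminescence read before and 20 min after 0.1 nM hNppA.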
Numbers without * were called inactive; i = inactive; ? = inconclusive; nt = no result shown; ! = repeats disagree; [ ] = remark or other dose. Most compounds without a hit are left out; they make up all but 11% or so of the library. Unless noted, calls follow the shape of the dose curve; as a rule, active = well fitted curve in the direction sought with a large enough effect; inconclusive = small, poorly fitted or top-dose-only effect, or another doubt; inactive = no such curve, though single readings can be large; an effect the other way counts as inactive or inconclusive. % is scaled to controls: 0 for no effect and ±100 for the full control effect; potency is read from the fitted curve at half-maximal effect.

SMILES | 3T3 cytotox | FLuc inh | HEK cytotox | hNpr1 antagonist
Cc1ccncc1-c1c(C)nn2c1N(Cc1cccc(O)c1)CCC2 | ? | i | ? | -28.1%[70.6 µM]
CC(C)NC(=O)c1ccc2oc(-c3ccnc(Cl)c3)nc2c1 | -21.8%[138 µM] | nt | ? | nt
CC(C)Cn1c(=O)c(C(=O)N2CCOCC2)nc2cccnc21 | -9.6%[138 µM] | nt | 1.9%[172 µM] | nt
CN(C)c1ccc(C(=O)N2CCC(n3cc(-c4nc(-c5ccccc5)no4)nn3)CC2)cc1 | -26.9% | i | ? | -0.3%
CCOc1ccc(NC(=O)N2CCc3cc(OC)c(OC)cc3C2CNC(=O)c2ccco2)cc1 (stereo not given) | ? | ? | ? | -0.9%
O=C(NCCC1CCN(C(=O)Nc2cccc(F)c2)CC1)c1ccccc1 | -24.2% | ? | -5.4% | 2.1%
c1ccc2c(c1)COC1(CCNC1)CN2CC1CCCCC1 (stereo not given) | 31.6µM* | nt | 79.4µM* | nt
COc1ccccc1-c1cccc(CN2CCCC(C(=O)NC(C)C)C2)c1 (stereo not given) | 39.8µM* | nt | ? | nt
O=C(NCC1CCCCC1)c1cn2cc(-c3ccc(F)cc3)sc2n1 | -41.5% | nt | -20.8% | nt
Cc1ccccc1CN1CCCC2(Cc3ccccc3CNC2=O)C1 (stereo not given) | -1.5% | nt | -11.9% | nt
COc1ccccc1-c1cccc(CN2CCC(NC(=O)c3ccccc3Cl)CC2)c1 | ? | nt | 79.4µM* | nt
O=C(C1CCCC1)N1CC2(CCN(CC3CCCCC3)C2)Cc2ccccc21 (stereo not given) | 31.6µM* | nt | ? | nt
COc1cc(-c2onc(C)c2C(=O)NCCC(c2ccccc2)c2ccccc2)cc(OC)c1OC | ? | i | 35.5µM* | -21.1%
O=C(COc1ccc(F)cc1)N1CC(Oc2ccc(-c3nc(-c4ccccc4)no3)cc2)C1 | -14.9% | ? | ? | -2.5%
O=C1CCC2(C(=O)NCc3ccc4c(c3)OCO4)CCC=C2N1C1CCCC1 (stereo not given) | -28.3% | nt | ? | nt
COc1ccc(-c2cc(C[C@@H]3CC[C@H](O)[C@@H](CNC4CCOCC4)O3)no2)cc1 | -14.7%[174 µM] | ? | -10.6%[172 µM] | ?
CCCNC(=O)Cc1ccc(N(Cc2ccc(F)cc2)C(=O)c2ccco2)cc1 | ? | i | 89.1µM* | -1.1%
COc1ccc(CN2C(=O)CO[C@H](c3ccc(NS(=O)(=O)c4ccc(F)cc4)cc3)[C@H]2CO)cc1 | 35.5µM* | i | -20.1% | 1.2%
CCN1C(=O)C2CC3(CCN(Cc4ccc(F)c(F)c4)CC3)CN2C1=O (stereo not given) | ? | i | 31.6µM* | -11.3%
CCc1nc2c(c(-c3ccc(O)cc3)n1)CCN(Cc1ccccc1C(F)(F)F)CC2 | 39.8µM* | i | ? | -2.0%
CCOc1ccccc1C(=O)N1CCN(c2cc(-c3cccs3)[nH]n2)CC1 | ? | i | 39.8µM* | -23.0%
CC(=O)Nc1cccc(-c2ncc3c(n2)OCCN(c2ccccc2)C3=O)c1 | 17.8µM* | 28.2µM* | -6.3%[172 µM] | 3.8%[70.6 µM]
Cc1ccc(C(=O)N2CCN(C(=O)c3nc4cccnc4n(CC(C)C)c3=O)CC2)cc1 | 4.2% | nt | i | nt
CN1C(=O)C2(CCN(Cc3cccc4ccccc34)C2)c2ccccc21 (stereo not given) | ? | i | 28.2µM* | -6.5%[70.6 µM]
CN1CCN(c2nc3c(c(=O)[nH]2)CCN(Cc2ccccc2C(F)(F)F)CC3)CC1 | -29.6% | i | 79.4µM* | -1.5%
SMILES | 3T3 cytotox | FLuc inh | HEK cytotox | hNpr1 antagonist
COc1ccc(-c2c(C(=O)NCc3ccccc3F)nc3sccn23)cc1 | -27.9%[138 µM] | nt | ? | nt
COc1ccc(F)cc1-c1ccc(C(=O)O)cc1 | 1.9%[138 µM] | nt | i | nt
O=c1c2nc(NCc3ccccc3)ccc2ncn1Cc1ccccn1 | 79.4µM* | i | ? | 4.6%[70.6 µM]
O=C(c1ccc(Cl)cc1)N1CC2(CCN(Cc3c[nH]c4ccccc34)CC2)Cc2ccccc21 | 11.2µM* | nt | 20µM* | nt
CNC(=O)c1cc(C2CC2)nc2onc(C3CCCN3C(=O)C3CCCC3)c12 (stereo not given) | ? | nt | i | nt
O=C(C1CC(=O)N(c2n[nH]c3ccccc23)C1)N1CCc2c([nH]c3ccccc23)C1 (stereo not given) | -25.5% | i | ? | 0.2%
COc1ccccc1-c1cccc(C(=O)N2CCN(C(=O)c3ccc(Cl)cc3)CC2)c1 | 31.6µM* | nt | ? | nt
COc1ccccc1-c1cccc(CN2CCCC(C(=O)NCc3cccc(F)c3)C2)c1 (stereo not given) | ? | nt | 12.6µM* | nt
C[C@H]1[C@@H]2[C@@H](O)C([C@H](C)C(=O)NCc3cccs3)CC[C@@]2(C)CC[C@@H]1NC(=O)C1CCCCC1 (stereo not given in full) | ? | i | ? | 0.1%

High-throughput results: PubChem, National Center for Advancing Translational Sciences (NCATS)
